High-throughput results deposited in PubChem by National Center for Advancing Translational Sciences (NCATS).
Only some compounds are listed: those with a hit (about 2.3% of all), similar ones and a draw of the others.
HepG2 tox = HepG2 cytotoxicity, counter-screen for TGF-b inhibitors; HepG2 CAGA-GFP viability, ATP luminescence, 18 h; Potency, µM (series often up to 46.1 µM), actives largely listed as cytotoxic; hit rate 0.76% among 410,000; AID 588856
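HepG2 CAGA-GFP cells (1000/well, DMEM with 1% FBS) received compound, then TGF-beta at 500 pg/mL final, and were incubated 18 hours at 37 degrees C. Viability was read by CellTiter-Glo luminescence. Media-only wells were set as complete cell-killing and DMSO as no toxicity.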
ATXN2 expr inh = inhibitors of ATXN2 expression | AID 1745845 | HEK-293 ATXN2-luciferase reporter, luminescence, 24 h | hit rate 0.72% among 360,000 | Potency, µM (top dose mostly 57 µM), actives largely listed as inhibitors; note: nearly all actives have a fitted effect of over 55% in size
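ATXN2-luciferase reporter cells (luciferase flanked by upstream and downstream ATXN2 gene portions) were treated 24 h at 37 °C with compounds at up to 57 uM. SteadyGlo luminescence gave expression; GF-AFC fluorescence gave viability.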
TGFb inhibitor = blocks TGF-b signaling. hit rate 1.2% among 410,000. Potency, µM (top dose mostly 46.1 µM), usual class: inhibitors. HepG2 CAGA-GFP TGF-b/SMAD3 reporter, GFP fluorescence, 18 h; TGF-beta stimulated, 500 pg/mL final; note: nearly all actives have a fitted effect of over 65% in size
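HEPG2 CAGA-GFP cells (1000/well, DMEM with 1% FBS) were pre-incubated 2 h at 37 degrees C, given compound by pin tool, then stimulated with TGF-beta at 500 pg/mL final for 18 h before per-cell GFP fluorescence imaging.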
ATXN viability = reduces viability in counter-screen for ATXN expression inhibitors. Potency, µM (doses to about 56.7 µM), most hits filed as cytotoxic. hit rate 0.49% among 400,000. S2 cells (HEK-293 line with an ATXN2-luciferase reporter) viability, CellTiter-Fluor protease fluorescence, 24 h; note: nearly all actives have a fitted effect of over 40% in size
Hits are given with their value; i = inactive; ? = inconclusive; nt = no result given; ! = not confirmed by another sample; [ ] = remark or other dose. Calls come from the whole dose curve; as a rule, active = well fitted curve in the direction sought with a large enough effect; inconclusive = small, poorly fitted or top-dose-only effect, or another doubt; inactive = no such curve, though single readings can be large; an effect the other way counts as inactive or inconclusive.

SMILES	HepG2 tox	ATXN2 expr inh	TGFb inhibitor	ATXN viability
C/C(=N\NC(=O)CSCc1ccc([N+](=O)[O-])cc1)c1ccccc1O	i	17.8µM	?	?
O=C(Nc1ccc(-n2cnnn2)cc1)c1cn2ccccc2n1	i	i	i	i
CN(C)c1ccc(/C=C\C=C/c2ccnc3ccccc23)cc1	i	nt	8.9µM	nt
COc1cc2c3nnc(-c4ccc(F)cc4)c-3cn(Cc3ccccc3)c2cc1OC	i	15.8µM	i	i
CCOc1ccccc1-c1nn2c(Cc3ccccc3)nnc2s1	13µM	i	?	i
O=C(Nc1ccccc1)Nc1ccc(-c2ccc(C(=O)[C@H]3CCC[C@H]3C(=O)O)cc2)cc1	nt	i	nt	nt
CN(C)c1ccc(/C=C/c2cccc[n+]2[O-])cc1	i	i	i	nt
CNc1nc(NCc2ccccc2)c2sccc2n1	i	i	?	i
O=c1cc(CCl)nc2sc3ccccc3n12	16µM	i[11.3 µM]	?	?
CC(O)(COc1ccccc1)c1ccc2c(c1)CN(Cc1cccnc1)CCO2 (centres undefined)	nt	nt	nt	i
CCC(C)Sc1ccc(-c2nc3ccc(Cl)cn3c2NCc2ccccc2)cc1 (centres undefined)	i	i	i	i
Clc1ccc(N=c2ssnc2Cl)cc1	i	i	14µM	?
O=c1[nH]c2ccc(Cl)cc2c(-c2ccccc2)c1N1CCOCC1	i	i	i	i
CCN1CCN(C2=C(NS(=O)(=O)c3ccc(NC(C)=O)cc3)C(=O)c3ccccc3C2=O)CC1	i	nt	?	?
O=Cc1ccnc2ccccc12	i	nt	i	nt
Cc1ccc(NC(=O)CC2Nc3cccc4cccc(c34)NC2=O)cc1 (centres undefined)	i	nt	11µM	nt
Cc1c(Nc2cc(Cl)c3nonc3c2[N+](=O)[O-])c(=O)n(-c2ccccc2)n1C	i	?	?	28µM
Nn1cnnc1N/N=C/c1ccc(Cl)c([N+](=O)[O-])c1	11.2µM	i	?	i
CC(=O)N1CCc2c(sc3nc(SCC(C)C)n(-c4ccc(C)c(Cl)c4)c(=O)c23)C1	11µM	?	?	nt
C[C@@H]1CN([C@H](C)CO)S(=O)(=O)c2ccc(-c3ccc(C#N)cc3)cc2O[C@H]1CN(C)C(=O)Nc1cc(F)ccc1F	i	16µM	i	?
O=C(O)c1cccc2c1C(=O)c1ccccc1-2	i	i	i	i
COC(=O)c1ccc(NC(=O)CSc2cn(CC(=O)N3CCCCC3)c3ccccc23)cc1	i	nt	5.6µM	nt
CCc1nnc(N/N=C/c2ccc(N3CCC(C)CC3)c([N+](=O)[O-])c2)n1N	11.2µM	i	10µM	i
COc1ccc(CNC(=O)c2cccc3c(-c4cccc(C(N)=O)c4)coc23)cc1OC	i	32µM	i	18µM
COc1ccc(-c2cc(C(=O)N3CCCC3)no2)cc1	i	8.9µM	i	i
SMILES	HepG2 tox	ATXN2 expr inh	TGFb inhibitor	ATXN viability
C=CCN1C(=O)/C(=C/C=C2/N(CC)c3ccc(S(=O)(=O)N(C)C)cc3N2CC)SC1=S	i	nt	i	0.89µM
N#CC(C#N)=C1C=CC=CN1/C(=C\c1ccco1)C(=O)c1ccc(Br)cc1	13µM	18µM	3.2µM	?
Cn1c(N)c(C(=O)COC(=O)c2ccc([N+](=O)[O-])o2)c(=O)n(C)c1=O	i	i	12.6µM	i
CCCS(=O)(=O)NCc1c(C)ncc2c1CCN(C(=O)c1ccc3[nH]c4c(c3c1)CCCC4)C2	nt	nt	nt	i
CC(=O)Nc1cccc(-n2c(=O)n(C3CC3)c(=O)c3c(Nc4ccc(I)cc4F)n(C)c(=O)c(C)c32)c1	nt	i	nt	nt
Cc1ccc(-c2nnc(C3CCN(S(=O)(=O)c4ccc(C)c(C)c4)CC3)o2)cc1	i	nt	?	nt
Cc1ccc(-n2[nH]c(C)c(N=Nc3cccc(-c4cccc(C(=O)O)c4)c3O)c2=O)cc1C	nt	?	nt	i
O=C(NCCc1ccc(Cl)cc1)c1ccc(CS(=O)(=O)Cc2ccccc2F)o1	i	?	i	20µM
O=C(Nc1cccc2c1CCCC2)c1ccc(Cl)c([N+](=O)[O-])c1	i	i	i	i
COc1ccc(-c2nc(CN3CCN(c4cc(C)nc(C)c4)CC3)c(C)o2)c2ccccc12	i	11.2µM	?	?
Cc1nc(NC(=O)c2ccccc2)sc1C	15.8µM	nt	i	i
OC(c1ccc(F)c(F)c1)c1nc(-c2cccc(C(F)(F)F)c2)cs1 (centres undefined)	20µM	i	?	?
